# Assay outcomes as filed in PubChem.
# Rows were chosen to be rich in hits. Some 2.5% of all compounds tested hit in one or more screens of this group.
# HSF1 activator – HSF-1 activators, primary screen, NIH3T3-HGL cells, MG132 stress, luminescence, single point | NIH3T3-HGL HSF-1 luciferase reporter, 8 h; 100% = twice DMSO control signal | activation, % at 9 µM | 300,000 compounds, 1.7% hits | AID 504408, 2011;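 active = mean replicate activation of at least 50% with a set share of replicates each reaching 50%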;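 note: 0% = median of the neutral control wells and 100% = twice that signal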
# aDG glyco act – activators of alpha-DG glycosylation, primary screen, uHTS, Pro5-aDG cells, AlphaScreen. 360,000 compounds, 0.22% hits. alpha-DG glycosylation AlphaScreen (IIH6); 0% Pro5, 100% B10-LARGE cell signal. activation, % at 10 µM;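 active = activation of at least 8% versus controls, or a plate z-score of at least 8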;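 note: Pro5 are CHO cells carrying HIG-tagged alpha-DG that lacks glycosylation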
# DYRK1A inh – rat Dyrk1A kinase inhibitors, primary screen, biochemical, single point, plate reader | Dual specificity tyrosine-phosphorylation-regulated kinase 1A (Rattus norvegicus), Q63470 | ADP-Glo luminescence, NFATc1 peptide | inhibition, % at 12.5 µM | 310,000 compounds, 0.43% hits; in the data active = inhibition above about 50%;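 note: plate controls were vehicle with enzyme for no effect and no enzyme for full effect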
# NPR1 activator – GC-A stimulated cGMP production enhancers – HEK293 GC-A cells, cGMP TR-FRET, EC30 ANP, primary screen; 370,000 compounds, 0.14% hits; AID 1671463, 2021; activation, % at 10 µM; Atrial natriuretic peptide receptor 1 (Homo sapiens), P16066; 0% at EC30 ANP, 100% saturating ANP; in the data active = activation above about 40%
# HSF1 inhib – HSF1 inhibitors in luciferase reporter cells, primary screen, cell-based, NIH3T3, luminescence; AID 2098, 2009; 300,000 compounds, 0.77% hits; NIH3T3-HGL HSE-luciferase, MG132-induced, luminescence 8 h; stronger effect = lower value; activity change, negative = inhibition, % at 7.5 µM (by protocol);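 active = more than half of replicate wells show activity change below -50%, luminescence cut by over half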;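 note: luciferase reports HSF-1 transcriptional activity via heat shock element; 0% = median of DMSO wells and -100% = zero luminescence signal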
# GC-B act – human GC-B receptor activators, primary screen, HEK293 GC-B cells, cGMP TR-FRET, EC30 CNP; Atrial natriuretic peptide receptor 2 (Homo sapiens), P20594; 0% at EC30 CNP, 100% saturating CNP; activation, % at 10 µM; 370,000 compounds, 0.11% hits; AID 1920062, 2024;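 active = activation at 10 µM reaching about 35% in either raw or pattern-adjusted values, limit read from the data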
# Target sequence (P20594 whole entry, looked up): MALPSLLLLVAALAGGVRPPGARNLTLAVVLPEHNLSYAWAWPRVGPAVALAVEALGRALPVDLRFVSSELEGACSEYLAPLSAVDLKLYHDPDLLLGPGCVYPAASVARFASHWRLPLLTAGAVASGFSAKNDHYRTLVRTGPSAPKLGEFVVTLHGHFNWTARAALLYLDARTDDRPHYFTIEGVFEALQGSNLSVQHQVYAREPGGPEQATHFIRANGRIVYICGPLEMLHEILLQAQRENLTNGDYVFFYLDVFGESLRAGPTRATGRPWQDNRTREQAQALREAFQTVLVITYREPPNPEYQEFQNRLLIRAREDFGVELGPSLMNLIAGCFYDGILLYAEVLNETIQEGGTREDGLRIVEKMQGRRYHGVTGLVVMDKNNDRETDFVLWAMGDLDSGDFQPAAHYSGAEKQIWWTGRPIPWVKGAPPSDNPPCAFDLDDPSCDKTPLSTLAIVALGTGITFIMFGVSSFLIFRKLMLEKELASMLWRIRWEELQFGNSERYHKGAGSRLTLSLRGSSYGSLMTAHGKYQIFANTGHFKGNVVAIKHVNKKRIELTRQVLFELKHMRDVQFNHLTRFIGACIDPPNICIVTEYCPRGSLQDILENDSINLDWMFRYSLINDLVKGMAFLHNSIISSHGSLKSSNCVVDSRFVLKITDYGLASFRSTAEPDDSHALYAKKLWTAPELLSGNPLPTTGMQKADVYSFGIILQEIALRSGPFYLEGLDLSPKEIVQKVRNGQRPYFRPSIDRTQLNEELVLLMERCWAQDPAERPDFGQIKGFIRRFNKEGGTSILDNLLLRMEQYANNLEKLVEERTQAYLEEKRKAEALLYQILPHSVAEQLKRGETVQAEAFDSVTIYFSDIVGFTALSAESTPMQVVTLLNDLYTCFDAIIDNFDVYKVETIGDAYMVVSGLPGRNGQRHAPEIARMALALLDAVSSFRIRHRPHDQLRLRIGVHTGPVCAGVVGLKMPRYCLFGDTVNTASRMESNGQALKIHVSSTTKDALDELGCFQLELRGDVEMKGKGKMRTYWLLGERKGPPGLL
# * hit, by the source's call; . = no result shown.
SMILES,HSF1 activator,aDG glyco act,DYRK1A inh,NPR1 activator,HSF1 inhib,GC-B act
CCOc1ccc2nc(NC(=S)N(C)C)sc2c1,32.4,0.2,-2.7,8.6,13.3,1.3
Cc1ccc(NC(=O)NC2CCCCC2)cc1Cl,.,0.1,6.3,7.1,.,0.3
COc1ccc2nc(NC(=O)c3ccccc3O)sc2c1,102.8*,0.1,2.9,5.6,69.1,-5.7
Fc1cccc2sc(Nc3nnc(-c4ccccc4)o3)nc12,72.5*,0.4,3.8,8.6,48.6,-0.3
CCCOC1CCCN(C(=O)CCc2nnc(Cc3cccc(C)c3)o2)C1 (stereo unspecified),63.1*,0.3,-3.9,-2.4,30.2,-6.0
Fc1ccc(Nc2ccnc(Nc3ccc(F)cc3)n2)cc1,72.4*,2.6,-0.5,3.1,32.5,2.7
COc1ccc(CNC(=O)N2CCN(S(=O)(=O)c3ccc(C)cc3C)CC2)cc1,-13.1,0.0,7.7,-3.0,-4.7,-2.6
CN(Cc1c(C(=O)N/N=C/c2ccc(O)cc2)nnn1-c1nonc1N)C1CCCCC1,-5.7,-0.1,41.2,-0.2,-0.4,4.4
CC(C)c1nnc(NC(=O)c2nc(S(=O)(=O)Cc3ccccc3)ncc2Cl)s1,-86.9,5.2,-0.7,8.1,-85.9*,-0.1
Cc1cc(/C=C(\C#N)C(=O)Nc2ccccc2F)c(C)[nH]1,60.2*,0.0,.,2.5,9.7,-0.3
CN=c1scc(-c2cccs2)n1/N=C/c1ccccc1O,-91.4,0.9,-0.2,14.1,-89.9*,9.9
O=C1C2CC=CCC2C(=O)N1c1ccc(NCCc2ccccc2F)c([N+](=O)[O-])c1 (stereo unspecified),64.1*,0.3,-0.5,2.5,37.3,10.1
Cc1c(C(=O)Nc2ccc(S(=O)(=O)Nc3ncccn3)cc2)oc2ccc(Cl)cc12,16.3,0.1,6.6,17.0,-3.6,14.2
COc1ccc(/C=C/C(=O)Oc2ccc(C)c(C)c2)cc1OC,22.5,2.9,1.9,1.0,4.1,-5.4
COc1ccc(Cl)cc1C(=O)NCCN(C)C,-0.7,0.5,-3.6,-0.2,-2.8,4.1
O=C(CNS(=O)(=O)c1cccc(Cl)c1)OCc1csc(-c2ccccc2)n1,20.6,-0.2,1.9,-1.2,-3.4,-1.2
Cc1ccccc1N1C(=O)[C@@H]2Cc3ccccc3CN2C1=O,29.8,0.0,-2.3,4.2,-1.7,1.0
O=C(Nc1ccc(S(=O)(=O)Nc2ncccn2)cc1)c1cccnc1,-0.7,0.3,-2.5,2.5,4.2,1.9
COc1ccc(CNC(=S)Nc2ccc(F)c(Cl)c2)cc1,73.4*,0.0,-1.0,2.9,33.2,2.1
O=C(/C=C/c1ccc(N2CCCCC2)c([N+](=O)[O-])c1)c1ccc(O)cc1,74.8*,1.5,7.0,2.9,85.8,-5.6
O=C(OCc1csc(-c2ccccc2)n1)c1cccs1,91.4*,0.1,4.3,1.4,51.6,-8.1
O=C(Nc1csc([N+](=O)[O-])c1)Nc1c(Cl)cccc1Cl,21.3,-0.1,5.8,2.4,15.0,-3.3
Cc1cc(NC(=O)C2CC(=O)N(c3ccc(Cl)cc3)C2)no1 (stereo unspecified),-2.4,0.0,8.0,-1.1,-1.0,-2.1
CCCCCN1C=CC(=C2C(=O)c3ccccc3C2=O)C=C1,-84.6,0.8,4.6,-0.8,-81.3*,-2.1
Cc1c(C(=O)OCc2ccccc2)[nH]c2c1C(=O)CC(c1ccco1)C2 (stereo unspecified),-22.1,0.1,-2.2,.,-19.6,.
CCN(Cc1ccccc1)C(=O)C1CCN(CC2CC=CCC2)CC1 (stereo unspecified),43.4,0.0,1.1,-4.8,10.0,-2.1
O=C(CC(=O)c1ccccc1O)c1cccc(F)c1,39.4,1.6,-4.3,.,17.5,.
